{"source": "ChEMBL document CHEMBL3433997", "about": "“St. Jude Leishmania screening dataset” (2016)", "data": [{"molecular_target": "Solute carrier family 2, facilitated glucose transporter member 1 (Homo sapiens) (UniProt P11166)", "sequence (P11166 whole entry)": "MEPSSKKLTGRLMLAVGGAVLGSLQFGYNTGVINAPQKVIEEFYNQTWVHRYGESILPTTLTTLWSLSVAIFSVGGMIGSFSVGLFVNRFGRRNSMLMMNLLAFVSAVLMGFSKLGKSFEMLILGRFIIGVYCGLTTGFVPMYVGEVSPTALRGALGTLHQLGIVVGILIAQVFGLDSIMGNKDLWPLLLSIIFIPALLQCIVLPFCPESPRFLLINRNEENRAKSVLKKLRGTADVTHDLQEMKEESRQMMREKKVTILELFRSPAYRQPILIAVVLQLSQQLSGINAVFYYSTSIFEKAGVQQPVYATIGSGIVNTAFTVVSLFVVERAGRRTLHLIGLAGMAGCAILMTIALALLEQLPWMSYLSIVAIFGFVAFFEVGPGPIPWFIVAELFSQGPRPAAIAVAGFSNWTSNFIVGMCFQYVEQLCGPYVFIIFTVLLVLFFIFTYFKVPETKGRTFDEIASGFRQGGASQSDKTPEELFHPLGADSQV", "assay": "ST_JUDE_LEISH: Cytotoxicity at 2uM final concentration against transgenic Leishmania Mexicana promastigotes LmGLUT1 that are glucose transport deficient and complemented with the human glucose transporter GLUT1. Activity is measured by DNA content using SYBR green in vitro", "type": "functional", "units": {"inhibition": "%"}, "values": [{"smiles": "CCCN1CCN(CCCCNc2c3ccccc3nc3ccccc23)CC1", "inhibition": 51.5}, {"smiles": "COc1cccc(C(=O)NCc2cccs2)c1OCc1ccccc1", "inhibition": 1.77}, {"smiles": "COc1ccc(Nc2cc(C)nc(Nc3ccc(NC(C)=O)cc3)n2)cc1", "inhibition": 47}, {"smiles": "CC(C)C(=O)NC(Nc1ccc([N+](=O)[O-])cc1)C(Cl)(Cl)Cl", "note": "(stereo not given)", "inhibition": 3.83}, {"smiles": "N=C(N)NCCCN(Cc1ccccc1)c1ccc(Cl)cc1", "inhibition": 7.39}, {"smiles": "COc1ccc(S(=O)(=O)N(CC(=O)NN=C(C)c2cccs2)c2cc(C)cc(C)c2)cc1OC", "inhibition": 0.78}, {"smiles": "Cc1ccc2c(c1)C1(CC(=O)N(CCc3scnc3C)C1=O)C(=O)N2Cc1ccccc1", "note": "(stereo not given)", "inhibition": 2.62}, {"smiles": "CCN(CCCN1CCCCC1)c1cc(C)nc(Nc2ccc(Cl)cc2)n1", "inhibition": 1.87}, {"smiles": "CN(C)Cc1ccc(-c2ccc(NC(=O)c3ccc4c(=O)n(Cc5ccccc5)cnc4c3)cc2)cc1", "inhibition": 95.2}, {"smiles": "CCN(CC)c1ccc(C=CC(=O)NCCN2CCC(N(C)C3CCCCC3C)CC2)cc1", "note": "(stereo not given)", "inhibition": -2.14}, {"smiles": "COc1cc(C(=O)N2CCC(CCN3CCC4(CC3)CN(S(C)(=O)=O)c3ccccc34)CC2Cc2ccc(Cl)c(Cl)c2)cc(OC)c1OC", "note": "(stereo not given)", "inhibition": 3.23}, {"smiles": "CCOC(=O)N1CCN(C(=O)Nc2ccc(Cl)cc2)CC1", "inhibition": 1.34}, {"smiles": "O=C(NC1CCN(Cc2ccccc2)CC1)c1ccc(CNC2CCN(Cc3ccccc3)CC2)cc1", "inhibition": 4.84}, {"smiles": "O=C(Nc1ccc2c(c1)OCCO2)c1cc(-c2cccnc2)nc2ccc(Cl)cc12", "inhibition": 3.75}, {"smiles": "Cc1cccc2nc(-c3cccc(-c4cccc(NC(=O)Nc5ccccc5)c4)c3)[nH]c12", "inhibition": 3.85}, {"smiles": "Cc1cnc(C(=O)Nc2cccc(-c3cccc(-c4nc5cccc(C)c5[nH]4)c3)c2)cn1", "inhibition": 4.11}, {"smiles": "CC(C)C[C@@H](CNC[C@H](CC(C)C)NC(=O)OC(C)(C)C)NC(=O)OC(C)(C)C", "inhibition": -0.36}, {"smiles": "COc1cc2nc(Nc3ccc4c(c3)OCCO4)nc(N)c2cc1OC", "inhibition": -0.32}, {"smiles": "COc1cccc2cc(C(=O)N[C@@H](CC(C)C)C(=O)N[C@H](C=NN3CC(=O)NC3=O)CC(C)C)oc12", "inhibition": 2.8}, {"smiles": "O=C(CCc1c[nH]cn1)Nc1cccc(-c2ccc(-c3nc4ccccc4[nH]3)s2)c1", "inhibition": 2.18}, {"smiles": "Cc1nnc2c(NC(=O)NC3CCCC3)cc3cc(-c4ccc(CN5CCCCC5)cc4)ccc3n12", "inhibition": 1.79}, {"smiles": "COc1ccc2c(=NN=Cc3ccc(F)cc3)cc(C)[nH]c2c1", "inhibition": 12.2}, {"smiles": "Cc1ccccc1C1CCN(C2CCC(NC(=O)c3ccc(-c4cc(C(F)(F)F)nn4C)s3)CC2)CC1", "note": "(stereo not given)", "inhibition": 10.8}, {"smiles": "CCOc1cc(Cc2cnc(N)nc2N)cc(Br)c1OC", "inhibition": 0.49}, {"smiles": "Cc1cc(N2CCNCC2)c2cc(NC(=O)Nc3ccc(Cl)c(Cl)c3)ccc2n1", "inhibition": 3.19}, {"smiles": "CN(C)CCOc1ccc(-c2cc(-c3ccnc(N)n3)c(-c3ccc(Cl)c(O)c3)o2)cc1", "inhibition": 1.34}, {"smiles": "Cc1ccc(Cn2cnc3cc(C(=O)Nc4ccc(-c5cccc(CN(C)C)c5)cc4)ccc3c2=O)o1", "inhibition": 75.5}, {"smiles": "CCOC(=O)C(NC(=O)Cc1ccccc1)C(C)C", "note": "(stereo not given)", "inhibition": -2.58}, {"smiles": "CCCCN(CCCC)CCNC(=O)c1cccc(NC(=O)N2CCc3cc(SC)c(C(F)(F)F)cc32)c1", "inhibition": 3.07}, {"smiles": "COc1ccc(N2C(=O)c3c(c4ccccc4n3C)C2c2ccccc2O)cc1", "note": "(stereo not given)", "inhibition": 6.27}, {"smiles": "CCOc1cc(C(C)C)ccc1C1CCN(CCCCNC(=O)c2ccc(NC(=O)c3ccc(Cl)cc3)cc2)CC1", "inhibition": 3.78}, {"smiles": "O=C(/C=C/c1ccc(Cl)c(Cl)c1)NCCCCCN1CCCN(C(=O)Nc2cc(Cl)nc(Cl)c2)CC1", "inhibition": 5.11}, {"smiles": "O=C(Nc1ccc(-c2nc3ccccc3[nH]2)cc1)C1CCCN(CC2CC2)C1", "note": "(stereo not given)", "inhibition": 12.9}, {"smiles": "N#Cc1ccc(NC(=O)N2CCCN(CCCCCNC(=O)/C=C/c3ccc(Cl)c(Cl)c3)CC2)cc1", "inhibition": 1.89}, {"smiles": "Cc1cc(-c2ccc3c(c2)CC[C@@H](N[C@@H](C)c2ccccc2)C3)cnc1N", "inhibition": 4.92}, {"smiles": "COc1cc(Nc2ccc3cc(S(=O)(=O)N4CCCCC4C)ccc3n2)cc(OC)c1OC", "note": "(stereo not given)", "inhibition": 6.4}, {"smiles": "Cc1[nH]c(C)c(-c2ccc(OCc3cccc(C(F)(F)F)c3)nc2)c(=O)c1Br", "inhibition": 44.5}, {"smiles": "CC(=O)Nc1nc(C(=O)Nc2cccc(-c3ccc(-c4nc5cc(F)ccc5[nH]4)cc3)c2)cs1", "inhibition": 2.38}, {"smiles": "CC[C@H](C)CNC(=O)c1cncc(-c2cccc(CN3CCC(N4CCCC4)CC3)c2)c1", "inhibition": -3.12}, {"smiles": "CN1CCCC(CN2CCN(Cc3ccc(-c4ccc(-c5nc6ccccc6[nH]5)s4)cc3)CC2)C1", "note": "(stereo not given)", "inhibition": 22.9}]}, {"molecular_target": "Hexose transporter 1 (Plasmodium falciparum) (UniProt O97467)", "assay": "ST_JUDE_LEISH: Cytotoxicity at 2uM final concentration against transgenic Leishmania Mexicana promastigotes LmPfHT that are glucose transport deficient and complemented with the Plasmodium falciparum hexose transporter. Activity is measured by DNA content using SYBR green in vitro", "type": "functional", "units": {"inhibition": "%"}, "values": [{"smiles": "CCCN1CCN(CCCCNc2c3ccccc3nc3ccccc23)CC1", "inhibition": 73.8}, {"smiles": "COc1cccc(C(=O)NCc2cccs2)c1OCc1ccccc1", "inhibition": 0.89}, {"smiles": "COc1ccc(Nc2cc(C)nc(Nc3ccc(NC(C)=O)cc3)n2)cc1", "inhibition": 67.4}, {"smiles": "CC(C)C(=O)NC(Nc1ccc([N+](=O)[O-])cc1)C(Cl)(Cl)Cl", "note": "(stereo not given)", "inhibition": 3.53}, {"smiles": "N=C(N)NCCCN(Cc1ccccc1)c1ccc(Cl)cc1", "inhibition": 4.12}, {"smiles": "COc1ccc(S(=O)(=O)N(CC(=O)NN=C(C)c2cccs2)c2cc(C)cc(C)c2)cc1OC", "inhibition": 2.03}, {"smiles": "Cc1ccc2c(c1)C1(CC(=O)N(CCc3scnc3C)C1=O)C(=O)N2Cc1ccccc1", "note": "(stereo not given)", "inhibition": 3.66}, {"smiles": "CCN(CCCN1CCCCC1)c1cc(C)nc(Nc2ccc(Cl)cc2)n1", "inhibition": 2.6}, {"smiles": "CN(C)Cc1ccc(-c2ccc(NC(=O)c3ccc4c(=O)n(Cc5ccccc5)cnc4c3)cc2)cc1", "inhibition": 94}, {"smiles": "CCN(CC)c1ccc(C=CC(=O)NCCN2CCC(N(C)C3CCCCC3C)CC2)cc1", "note": "(stereo not given)", "inhibition": -0.93}, {"smiles": "COc1cc(C(=O)N2CCC(CCN3CCC4(CC3)CN(S(C)(=O)=O)c3ccccc34)CC2Cc2ccc(Cl)c(Cl)c2)cc(OC)c1OC", "note": "(stereo not given)", "inhibition": 4.25}, {"smiles": "CCOC(=O)N1CCN(C(=O)Nc2ccc(Cl)cc2)CC1", "inhibition": 1}, {"smiles": "O=C(NC1CCN(Cc2ccccc2)CC1)c1ccc(CNC2CCN(Cc3ccccc3)CC2)cc1", "inhibition": 3.94}, {"smiles": "O=C(Nc1ccc2c(c1)OCCO2)c1cc(-c2cccnc2)nc2ccc(Cl)cc12", "inhibition": 1.71}, {"smiles": "Cc1cccc2nc(-c3cccc(-c4cccc(NC(=O)Nc5ccccc5)c4)c3)[nH]c12", "inhibition": 3.36}, {"smiles": "Cc1cnc(C(=O)Nc2cccc(-c3cccc(-c4nc5cccc(C)c5[nH]4)c3)c2)cn1", "inhibition": 2.89}, {"smiles": "CC(C)C[C@@H](CNC[C@H](CC(C)C)NC(=O)OC(C)(C)C)NC(=O)OC(C)(C)C", "inhibition": -2.4}, {"smiles": "COc1cc2nc(Nc3ccc4c(c3)OCCO4)nc(N)c2cc1OC", "inhibition": -0.78}, {"smiles": "COc1cccc2cc(C(=O)N[C@@H](CC(C)C)C(=O)N[C@H](C=NN3CC(=O)NC3=O)CC(C)C)oc12", "inhibition": 3.84}, {"smiles": "O=C(CCc1c[nH]cn1)Nc1cccc(-c2ccc(-c3nc4ccccc4[nH]3)s2)c1", "inhibition": 4.04}, {"smiles": "Cc1nnc2c(NC(=O)NC3CCCC3)cc3cc(-c4ccc(CN5CCCCC5)cc4)ccc3n12", "inhibition": 1.94}, {"smiles": "COc1ccc2c(=NN=Cc3ccc(F)cc3)cc(C)[nH]c2c1", "inhibition": 11}, {"smiles": "Cc1ccccc1C1CCN(C2CCC(NC(=O)c3ccc(-c4cc(C(F)(F)F)nn4C)s3)CC2)CC1", "note": "(stereo not given)", "inhibition": 9.92}, {"smiles": "CCOc1cc(Cc2cnc(N)nc2N)cc(Br)c1OC", "inhibition": 2.73}, {"smiles": "Cc1cc(N2CCNCC2)c2cc(NC(=O)Nc3ccc(Cl)c(Cl)c3)ccc2n1", "inhibition": 3.7}, {"smiles": "CN(C)CCOc1ccc(-c2cc(-c3ccnc(N)n3)c(-c3ccc(Cl)c(O)c3)o2)cc1", "inhibition": 1.5}, {"smiles": "Cc1ccc(Cn2cnc3cc(C(=O)Nc4ccc(-c5cccc(CN(C)C)c5)cc4)ccc3c2=O)o1", "inhibition": 59}, {"smiles": "CCOC(=O)C(NC(=O)Cc1ccccc1)C(C)C", "note": "(stereo not given)", "inhibition": -2.35}, {"smiles": "CCCCN(CCCC)CCNC(=O)c1cccc(NC(=O)N2CCc3cc(SC)c(C(F)(F)F)cc32)c1", "inhibition": 4.24}, {"smiles": "COc1ccc(N2C(=O)c3c(c4ccccc4n3C)C2c2ccccc2O)cc1", "note": "(stereo not given)", "inhibition": 4.4}, {"smiles": "CCOc1cc(C(C)C)ccc1C1CCN(CCCCNC(=O)c2ccc(NC(=O)c3ccc(Cl)cc3)cc2)CC1", "inhibition": 4.23}, {"smiles": "O=C(/C=C/c1ccc(Cl)c(Cl)c1)NCCCCCN1CCCN(C(=O)Nc2cc(Cl)nc(Cl)c2)CC1", "inhibition": 6.64}, {"smiles": "O=C(Nc1ccc(-c2nc3ccccc3[nH]2)cc1)C1CCCN(CC2CC2)C1", "note": "(stereo not given)", "inhibition": 10.8}, {"smiles": "N#Cc1ccc(NC(=O)N2CCCN(CCCCCNC(=O)/C=C/c3ccc(Cl)c(Cl)c3)CC2)cc1", "inhibition": 1.77}, {"smiles": "Cc1cc(-c2ccc3c(c2)CC[C@@H](N[C@@H](C)c2ccccc2)C3)cnc1N", "inhibition": 1.71}, {"smiles": "COc1cc(Nc2ccc3cc(S(=O)(=O)N4CCCCC4C)ccc3n2)cc(OC)c1OC", "note": "(stereo not given)", "inhibition": 34.2}, {"smiles": "Cc1[nH]c(C)c(-c2ccc(OCc3cccc(C(F)(F)F)c3)nc2)c(=O)c1Br", "inhibition": 64.4}, {"smiles": "CC(=O)Nc1nc(C(=O)Nc2cccc(-c3ccc(-c4nc5cc(F)ccc5[nH]4)cc3)c2)cs1", "inhibition": 1.38}, {"smiles": "CC[C@H](C)CNC(=O)c1cncc(-c2cccc(CN3CCC(N4CCCC4)CC3)c2)c1", "inhibition": 2.1}, {"smiles": "CN1CCCC(CN2CCN(Cc3ccc(-c4ccc(-c5nc6ccccc6[nH]5)s4)cc3)CC2)C1", "note": "(stereo not given)", "inhibition": 34.8}]}]}
